Hedgehog inh – Hedgehog pathway signaling inhibitors, primary screen, luminescence, Shh-LIGHT2 cells, Gli-luciferase; 2.1% of 22,000 active; inhibition, % (no concentration beside the values); Shh-LIGHT2 Gli-luciferase reporter, 30 h;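 active = mean inhibition across valid replicates above about 65%, limit read from the data; inconclusive = mean under the limit, yet half or more replicates past it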;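 note: pathway switched on by Shh-conditioned medium diluted 1 in 25 in low serum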
MITF inh – inhibitors of MITF, primary screen, MITF inhibitor project, cell-based, luminescence | TRPM1 promoter luciferase, 24 h | AID 2240, 2010 | inhibition, % (test concentration not listed) | 0.28% of 37,000 active; in the data active = inhibition above about 85%; inconclusive = no clear call, values can overlap the other calls; inactive = below about 68%;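 note: human melanocyte line stably carrying TRPM1 promoter luciferase reporter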
NOMO-1 viab – NOMO-1 AML cell viability reduction, primary screen, STK33 inhibitor project, CellTiter-Glo luminescence; NOMO-1 AML viability, 72 h; inhibition, % (no concentration beside the values); 7.5% of 37,000 active; AID 2330, 2010; in the data active = inhibition above about 80%; inconclusive = no clear call, values can overlap the other calls
Numbers without * were called inactive; ? = inconclusive; · = no result shown. Compounds with a hit are over-represented: about 8.1% of the library has one in this group of screens.

SMILES	Hedgehog inh	MITF inh	NOMO-1 viab
CCc1ccccc1NC(=O)Cn1c(-c2nonc2N)nc2ccccc21	·	-5.0	21.4
O=C(CC1(O)C(=O)N(Cc2cccc3ccccc23)c2ccccc21)c1ccccc1[N+](=O)[O-] (centres undefined)	·	51.3	114.5*
C[C@H](CO)N1C[C@H](C)[C@H](CN(C)Cc2ccccc2)Oc2ccc(NS(=O)(=O)c3ccc(F)cc3)cc2CC1=O	11.0	-23.9	52.2
C[C@@H]1CN([C@H](C)CO)C(=O)Cc2cc(N(C)C)ccc2O[C@H]1CN(C)S(=O)(=O)c1cccs1	-21.1	-3.5	-1.2
COc1ccc(CN2C(=O)C(O)(CC(=O)c3cccs3)c3ccccc32)cc1OC (centres undefined)	·	4.6	106.3*
O=C(CC(Sc1ccccc1C(=O)O)c1ccc(F)cc1)c1ccc(F)cc1 (centres undefined)	-38.6	8.6	116.6*
C[C@H]1CN([C@@H](C)CO)C(=O)c2cccc(NC(=O)C3CCCCC3)c2O[C@@H]1CN(C)S(=O)(=O)c1cccs1	-8.7	-3.8	18.3
Cn1c(Cc2cccc3ccccc23)nnc1SCC(=O)c1ccc(Cl)cc1	·	-1.1	25.2
C[C@H]1CN([C@@H](C)CO)C(=O)Cc2cc(NC(=O)Cc3cn(C)c4ccccc34)ccc2O[C@H]1CN(C)Cc1ccc(C(=O)Nc2ccccc2N)cc1	·	19.2	120.1*
Cc1noc(C)c1NC(=O)Nc1ccc2c(c1)C(=O)N([C@@H](C)CO)C[C@@H](C)[C@H](CN(C)C(=O)Nc1ccc(C(F)(F)F)cc1)O2	-20.3	-1.0	-3.8
COc1ccc(S(=O)(=O)Nc2cccc3c2O[C@@H](CN(C)CC2CCCCC2)[C@@H](C)CN([C@H](C)CO)C3=O)cc1	70.6*	2.4	34.2
Cc1cccc(NC(=O)CSc2nc3ncnc(N)c3[nH]2)c1	·	-13.1	8.6
C[C@@H]1CN([C@@H](C)CO)C(=O)c2cc(NC(=O)Nc3ccccc3)ccc2O[C@@H]1CN(C)Cc1ccc(C(F)(F)F)cc1	15.4	24.5	97.5*
C[C@@H]1CCCCO[C@@H](CN(C)Cc2ccc(C(F)(F)F)cc2)[C@@H](C)CN([C@H](C)CO)C(=O)c2cc(NC(=O)c3ccncc3)ccc2O1	-9.0	1.1	19.8
COc1ccc(S(=O)(=O)Nc2cccc3c2O[C@H](CN(C)C(=O)NC2CCCCC2)[C@@H](C)CN([C@@H](C)CO)C3=O)cc1	-42.4	-10.4	21.6
C[C@@H]1CN([C@@H](C)CO)C(=O)Cc2cc(NC(=O)Nc3ccc(F)cc3)ccc2O[C@@H]1CN(C)S(=O)(=O)c1cccs1	-7.8	-5.5	-4.5
COc1ccc(C(=O)N(CC#N)CC#N)cc1	-14.7	-12.4	-19.7
COc1ccc(S(=O)(=O)Nc2ccc3c(c2)C(=O)N([C@H](C)CO)C[C@@H](C)[C@@H](CN(C)Cc2ccc(C(F)(F)F)cc2)O3)cc1	·	39.6	108.4*
CN(CCCc1nc2ccccc2[nH]1)S(=O)(=O)c1ccc(Cl)cc1	·	14.8	34.8
C[C@H]1CN([C@@H](C)CO)C(=O)c2cc(NC(=O)Cc3cn(C)c4ccccc34)ccc2O[C@@H]1CN(C)Cc1ccc(-c2ccccc2)cc1	5.1	18.3	60.3
Cc1nc(SCCC(=O)Nc2ccccc2C#N)nc2cc3c(cc12)CCC3	·	-50.5	2.5
C[C@@H]1CN([C@@H](C)CO)C(=O)Cc2cc(NS(C)(=O)=O)ccc2O[C@@H]1CN(C)C(=O)Nc1ccc2c(c1)OCO2	-7.1	0.1	7.7
Cc1cc(C)c(OCC(O)CN2CCN(CCO)CC2)c(C)c1 (centres undefined)	·	-1.0	-20.6
Cc1ccc(S(=O)(=O)N(C)C[C@@H]2Oc3c(NC(=O)c4nc5ccccc5s4)cccc3C(=O)N([C@H](C)CO)C[C@H]2C)cc1	-17.3	11.9	?
COc1ccccc1OCC(=O)Nc1cccc(-c2nnc(-c3ccccc3)o2)c1	·	-99.5	-19.3
SMILES	Hedgehog inh	MITF inh	NOMO-1 viab
O=C(O)CSc1nnc2n(CCc3ccccc3)c(=O)c3c4c(sc3n12)CCCC4	·	-17.7	1.1
C[C@H]1CN([C@@H](C)CO)C(=O)c2cc(N(C)C)ccc2O[C@@H]1CN(C)Cc1ccc(C(=O)Nc2ccccc2N)cc1	·	29.4	111.9*
C[C@H](CO)N1C[C@H](C)[C@H](CN(C)Cc2ccc(C(=O)Nc3ccccc3N)cc2)Oc2ccc(NC(=O)C3CC3)cc2CC1=O	·	2.2	126.6*
O=C(NCc1ccccn1)c1cnn2c1NC(c1cccs1)CC2C(F)(F)F (centres undefined)	·	4.5	1.0
C[C@@H]1CCCCO[C@H](CN(C)C(=O)C2CCCCC2)[C@@H](C)CN([C@H](C)CO)C(=O)c2cc(NC(=O)CCCCCC(=O)Nc3ccccc3N)ccc2O1	·	10.9	9.5
Cc1ccc(C(=O)c2coc3ccc(O)cc23)o1	-29.6	26.1	41.5
COc1ccc(-n2c(SCC(=O)Nc3ccccc3C(F)(F)F)nnc2-c2ccccc2)cc1	·	4.6	4.5
COc1ccc(S(=O)(=O)N(CCO)c2ccccc2CN(C)C/C=C/c2ccc(Cl)cc2)cc1	47.2	51.5	83.3*
Cc1cccc(OCC(=O)Nc2cccc(-c3nc4ccccc4s3)c2)c1C	·	-1.5	-4.5
COc1ccc(NC(=O)CSc2nnc(C)n2-c2ccc(C)c(C)c2)cc1	·	-6.0	14.5
C[C@H]1CN([C@@H](C)CO)C(=O)c2cccc(NC(=O)Nc3cccc4ccccc34)c2O[C@@H]1CN(C)C(=O)Nc1ccc(F)cc1	13.2	-4.1	23.1

High-throughput results deposited in PubChem BioAssay by Broad Institute.
